The values that follow come from PubChem BioAssay (NCI).

Among the test systems are NCI-H23 lung; NCI-H226 lung; NCI-H322M lung; HOP-62 NSCLC; NCI-H460 lung; HOP-92 NSCLC; A549/ATCC NSCLC; 786-0 renal; COLO 205 colon; DU-145 prostate; K-562 leukemia; MALME-3M melanoma; MDA-MB-231 breast; RXF 393 renal; SF-268 CNS; SF-295 CNS; UACC-257 melanoma; M14 melanoma; SF-539 CNS; NCI-H522 lung.
Holding throughout (assay): NCI-60 one-dose screen, 48 h (100 = growth as untreated, 0 = no growth, -100 = all killed)
Common to all, as to conditions: 10 µM unless noted

Molecules are shown by their SMILES. About 83,000 compounds went through this panel and 20% of them were active in at least one assay; those are over-represented in the sample as a whole.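 Results are percent growth after 48 hours of single-concentration exposure. 100 means growth as in untreated cells, lower positive values show inhibition; negative values down to -100 show cell death.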 Values without a mark were called inactive. The source made the active and inactive calls. Rule for the calls: active = growth percent below 10; inactive = the rest.

`CCOC(=O)c1c2c(n3ccc(NC(=O)CCN4CCOCC4)cc13)C(=O)c1ncccc1C2=O`: the growth in the test with NCI-H23 lung was 16.7%; with NCI-H226 lung it was 78.5%; in the test on NCI-H322M lung, 14.3%; in the test with HOP-62 NSCLC it was 39.9%; in the test with NCI-H460 lung, 11.1%; in the test on HOP-92 NSCLC it was 45.1%. Besides, the growth was 40.4% in the test with A549/ATCC NSCLC; 51.8% in the test with 786-0 renal; 37.9% in the test on COLO 205 colon; 45.8% in the test on DU-145 prostate; 19.8% in the test on K-562 leukemia; 42.6% in the test on MALME-3M melanoma. Moreover, the growth with MDA-MB-231 breast was 26%; in the test with RXF 393 renal it was 63%; with SF-268 CNS it was 39%; in the test with SF-295 CNS, 49.3%; with UACC-257 melanoma it was 32%; in the test on M14 melanoma it was 24.6%.

With `CCOC(=O)c1c2ncccc2n2c(=O)n(-c3ccc(Cl)cc3)nnc12`, the growth with NCI-H23 lung was 92.7%; in the test with NCI-H226 lung it was 104%; in the test with NCI-H322M lung, 67.1%; with HOP-62 NSCLC it was 71.7%; in the test on NCI-H460 lung, 69.7%; in the test on HOP-92 NSCLC, 101%. Also, the growth is 81.8% in the test on A549/ATCC NSCLC; 97.1% in the test with 786-0 renal; 109% in the test with COLO 205 colon; 112% in the test with DU-145 prostate; 77.7% with K-562 leukemia; 95.7% in the test on MALME-3M melanoma. Also, the growth in the test with MDA-MB-231 breast is 91.2%; with RXF 393 renal, 104%; in the test with SF-268 CNS it was 72.3%; in the test on SF-295 CNS, 9.85% (active); in the test with SF-539 CNS it was 47.8%; in the test with UACC-257 melanoma, 102%. Besides, the growth in the test on M14 melanoma was 81.1%.

As for `CCCCCC(=O)N(CCCC)CCCC`, the growth was 107% in the test on NCI-H23 lung; 99.7% in the test on NCI-H226 lung; 89.4% in the test on NCI-H322M lung; 104% with HOP-62 NSCLC; 110% in the test on NCI-H460 lung; 91.7% with HOP-92 NSCLC. Moreover, the growth in the test with NCI-H522 lung is 97.6%; with 786-0 renal, 104%; in the test on COLO 205 colon, 125%; in the test with DU-145 prostate it was 120%; with K-562 leukemia, 94.8%; in the test on MALME-3M melanoma, 96.8%. Besides, the growth in the test with MDA-MB-231 breast is 99.7%; with SF-268 CNS, 115%; in the test with SF-295 CNS, 88.2%; in the test with SF-539 CNS it was 97.4%; in the test with UACC-257 melanoma, 92.1%; in the test on M14 melanoma, 104%.

On to `O=C(Nc1cccc2c1C(=O)c1cccc(Nc3cccc4c3C(=O)c3cccc(NC(=O)c5ccccc5)c3C4=O)c1C2=O)c1ccccc1`, for which the growth is 108% with NCI-H23 lung; 102% in the test on NCI-H226 lung; 112% with NCI-H322M lung; 104% in the test with HOP-62 NSCLC; 113% in the test on NCI-H460 lung; 90.7% in the test on HOP-92 NSCLC. The growth in the test with A549/ATCC NSCLC was 90.1%; with 786-0 renal, 117%; with COLO 205 colon it was 117%; in the test on DU-145 prostate, 120%; in the test on K-562 leukemia, 116%; in the test with MALME-3M melanoma, 120%. For the same molecule, the growth in the test with RXF 393 renal was 120%; with SF-268 CNS, 110%; with SF-295 CNS, 100%; in the test on SF-539 CNS it was 109%; in the test with UACC-257 melanoma, 103%; in the test on M14 melanoma, 104%.

On to `C[C@]12C[C@@H](c3ccoc3)OC(=O)[C@@H]1CC[C@]1(C)[C@@H]2CC[C@@H](O)[C@]1(C)O`, for which the growth is 76.1% in the test on NCI-H23 lung; 107% in the test with NCI-H226 lung; 99.2% in the test on NCI-H322M lung; 49.4% in the test on HOP-62 NSCLC; 50.1% in the test on NCI-H460 lung; 54.2% with HOP-92 NSCLC. In addition, the growth in the test on A549/ATCC NSCLC is 49.5%; in the test with 786-0 renal, 84%; with COLO 205 colon, 40.9%; in the test with DU-145 prostate it was 73%; with K-562 leukemia it was 39.8%; in the test with MALME-3M melanoma, 81.6%. The growth was 74.6% in the test on MDA-MB-231 breast; 102% with RXF 393 renal; 106% in the test on SF-268 CNS; 51.7% in the test with SF-295 CNS; 83% in the test with UACC-257 melanoma; 82.4% in the test on M14 melanoma.

On to `O=C(O)c1cccnc1Br`, for which the growth is 98.1% with NCI-H23 lung; 99.8% with NCI-H226 lung; 112% in the test on NCI-H322M lung; 96.2% with HOP-62 NSCLC; 113% in the test on NCI-H460 lung; 115% in the test on HOP-92 NSCLC. The growth with A549/ATCC NSCLC was 101%; with 786-0 renal, 90.2%; in the test with COLO 205 colon it was 115%; with DU-145 prostate, 129%; in the test on K-562 leukemia, 109%; in the test on MALME-3M melanoma, 109%. For the same molecule, the growth is 107% in the test with MDA-MB-231 breast; 121% in the test on RXF 393 renal; 110% in the test with SF-268 CNS; 96.1% in the test with SF-295 CNS; 91.9% in the test on SF-539 CNS; 106% in the test with UACC-257 melanoma. The growth in the test on M14 melanoma is 99.7%.

On to `CC/C=C\C[C@H](O)C/C=C1/C(=O)C=C[C@@H]1C/C=C\CCCC(=O)NC(C)C`, for which the growth in the test with NCI-H23 lung was 13.4%; in the test on NCI-H226 lung it was -33.5% (active); with NCI-H322M lung, 39.9%; with HOP-62 NSCLC, -16.8% (active); with NCI-H460 lung it was -4.43% (active); with HOP-92 NSCLC it was 65.3%. Moreover, the growth in the test with A549/ATCC NSCLC is 2.59% (active); in the test with 786-0 renal, 0.451% (active); with COLO 205 colon, -41.3% (active); in the test on DU-145 prostate it was 27.2%; with K-562 leukemia, 3.29% (active); in the test with MALME-3M melanoma, -4.08% (active). Besides, the growth in the test on MDA-MB-231 breast was 19.9%; in the test on RXF 393 renal, -64.8% (active); in the test with SF-268 CNS, 35.4%; with SF-295 CNS, 6.21% (active); in the test with UACC-257 melanoma it was -4.26% (active); in the test with M14 melanoma it was 7.13% (active).

For the molecule `C=C1C(=O)O[C@H]2[C@H]1CC/C(Cn1cc(Cn3ccc4cc(Cl)ccc43)nn1)=C\CC[C@@]1(C)O[C@@H]21`, the growth was 13.1% in the test on NCI-H23 lung; 61.4% with NCI-H226 lung; 76.6% in the test with NCI-H322M lung; 75.7% in the test on HOP-62 NSCLC; 64.2% in the test on NCI-H460 lung; -61.6% (active) in the test on HOP-92 NSCLC. Besides, the growth was 48.5% with A549/ATCC NSCLC; -71.4% (active) in the test on 786-0 renal; -82.3% (active) in the test on COLO 205 colon; 4.94% (active) in the test on DU-145 prostate; -29.2% (active) with K-562 leukemia; -67.1% (active) with MALME-3M melanoma. The growth in the test with MDA-MB-231 breast is -51.8% (active); with RXF 393 renal, -72.2% (active); with SF-268 CNS, 18.4%; in the test on SF-295 CNS, 73.5%; in the test with SF-539 CNS, -88.6% (active); in the test on UACC-257 melanoma, 28.8%. Further, the growth in the test on M14 melanoma was -4.18% (active).
